In ChEMBL document CHEMBL1157539, “Thousands of chemical starting points for antimalarial lead identification” (Nature, 2010):
“And” between values parts separate entries of the source, which are not always exact repeats. Identical values can stand only once.

test system: HepG2; experiment: GSK_TCMDC: Percent inhibition of human HepG2 cell line. Test compounds present at 10uM.; type: functional

Row | Compound | Inhibition
1 | N#Cc1ccc(N(CC(=O)NCCc2ccccc2)CC2CC2)c2ccccc12.O=C(O)C(F)(F)F | 0%
2 | CN(c1cc(NC(=O)c2ccc(F)cc2)ccn1)C1CCN(Cc2cccc(O)c2)CC1.O=C(O)C(F)(F)F | 3%
3 | CCCc1ccc2c(c1O)CCC(N(CCC)CCC)C2.Cl (stereo not drawn) | 0%
4 | CNCCCCCCOc1ccc(CC(C)NCC(O)c2cccc(C(F)(F)F)c2)cc1.Cl (stereo not drawn) | 99%
5 | CC(Cc1ccc(Oc2ccc(Cl)cc2)cc1)NCC(O)c1cccc(Cl)c1 (stereo not drawn) | 3%
6 | CCOc1ccc2nccc([C@@H](O)[C@@H]3C[C@@H]4CCN3C[C@@H]4CC)c2c1 [ETHYLHYDROCUPREINE] | 1%
7 | CCCCCCCN1C2CCC1CC(CCOc1ccnc3ccc(OC)cc13)C2 (stereo not drawn) | 23%
8 | COC(=O)c1ccc(CC(C)NCC(O)c2cccc(C(F)(F)F)c2)cc1 (stereo not drawn) | 0%
9 | O=C(/C=C/c1ccc(Cl)c(Cl)c1)N1CCC(CN2CCC(c3c[nH]c4ccc(O)cc34)CC2)CC1 | 44%
10 | O=C(C=Cc1ccc(-c2ccccc2)cc1)NC1CCC(CN2CCC(c3c[nH]c4ccccc34)CC2)CC1 (stereo not drawn) | 97% and 43%
11 | CC[C@H]1CN2CC[C@@H]1C[C@H]2[C@H](O)c1cc(N2CCC(CO)CC2)nc2ccc(OC)cc12 | 4%
12 | COC(=O)/C=C/c1ccc(CC(C)NCC(O)c2cccc(Cl)c2)cc1 (stereo not drawn) | 2%
13 | CN(C)c1cccc(CN2CC=C(c3c[nH]c4ccc(Cl)cc34)CC2)c1 | 40%
14 | C1=C(c2c[nH]c3ccccc23)CCN(Cc2ccccc2)C1 | 22%
15 | CC(Cc1ccc(SC(C)C)cc1)NCC(O)c1cccc(Cl)c1.Cl (stereo not drawn) | 5%
16 | COCCNCc1cccc(-c2cccc(CN(C(=O)Nc3ccccc3)C3CCN(Cc4ccccc4)CC3)c2)c1.O=C(O)C(F)(F)F | 28%
17 | CC[C@H]1CN2CC[C@H]1C[C@H]2[C@H](O)c1cc(-c2ccc(F)cc2C)nc2ccc(OC)cc12.Cl | 0%
18 | Cc1ccc(CC(C)(C)NCC(O)c2cccc(C(F)(F)F)c2)cc1.O=C(O)/C=C/C(=O)O (stereo not drawn) | 19%
19 | Cc1[nH]c2cc(Cl)ccc2c1C1=CCN(CCCCC2(C)C(=O)Nc3ccccc32)CC1 (stereo not drawn) | 0%

Row | Compound | Inhibition
20 | CC[C@H]1CN2CC[C@H]1C[C@H]2[C@H](OC(=O)c1ccccc1)c1cc(C#N)nc2ccc(OC)cc12 | 19%
21 | COc1cccc(CCNC(C)Cc2ccc(OCCCCOc3ccccc3)cc2)c1 (stereo not drawn) | 100%
22 | O=C(CCCCCc1ccccc1)NC1CCC(CN2CCC(c3c[nH]c4ccccc34)CC2)CC1 (stereo not drawn) | 34%
23 | Cc1[nH]c2ccc(NS(C)(=O)=O)cc2c1C1CCN(CC2CCN(C(=O)/C=C/c3ccc(Cl)c(Cl)c3)CC2)CC1 | 15%
24 | COc1ccc2nc(-c3ccc(F)cc3)cc([C@@H](O)[C@@H]3C[C@@H]4CCN3CC4C=NO)c2c1 (stereo partly drawn) | 14%
25 | CC[C@H]1CN2CC[C@H]1C[C@H]2[C@H](O)c1cc(-c2ccc(SC)cc2)nc2ccc(OC)cc12.Cl | 9%
26 | Br.COC(=O)c1ccc(CC(C)NCC(O)c2cccc(SC(F)(F)F)c2)cc1 (stereo not drawn) | 7%
27 | Oc1cccc(C2CCCN(Cc3cccc4cc[nH]c34)C2)c1 (stereo not drawn) | 16%
28 | COc1ccc2[nH]cc(C3=CCN(Cc4ccccc4)CC3)c2c1 | 51%
29 | O=C(Cc1c(-c2ccccc2)[nH]c2ccccc12)NC1CCC(CN2CCC(c3c[nH]c4ccccc34)CC2)CC1 (stereo not drawn) | 31%
30 | CC[C@H]1CN2CC[C@@H]1C[C@H]2[C@H](O)c1cc(N2CCC(O)CC2)nc2ccc(OC)cc12 | 15%
31 | O=C(Cc1cc(=O)oc2cc(O)ccc12)NC1CCC(CN2CCC(c3c[nH]c4ccccc34)CC2)CC1 (stereo not drawn) | 5%
32 | Cc1cc(NC(=O)[C@H](CC(C)C)Nc2ccc(C#N)c3ccccc23)ccc1F.O=C(O)C(F)(F)F | 35%
33 | CCOc1ccc(-c2nc3cc(-c4nc5cc(N6CCN(C)CC6)ccc5[nH]4)ccc3[nH]2)cc1.Cl.O | 16%
34 | CN1C(=O)[C@H](NC(=O)[C@@H](Cc2ccccc2)NC(=S)Nc2ccccc2)N=C(c2ccccc2)c2ccccc21 | 0%
35 | CC(=O)Nc1ccc(OCCN(CC(C)(C)C)c2ccc(C#N)c(C(F)(F)F)c2)c(Cl)c1 | 0%
36 | COC(=O)c1ccc(CC(C)NCC(O)c2cccc(C(F)(F)F)c2)cc1F.Cl (stereo not drawn) | 1%
37 | Cc1cc(NC(=O)[C@@H](Nc2ccc(C#N)c3ccccc23)C2CCCCC2)ccc1F.O=C(O)C(F)(F)F | 10%
38 | O=C(/C=C/c1ccc2ccccc2c1)NC1CCC(CN2CCC(c3c[nH]c4ccccc34)CC2)CC1 (stereo not drawn) | 28%
